Results as given in PubChem BioAssay AID1159580 (chemical genetic matrix, 2015).
Out of some 5,500 compounds screened, about 2,000 (36%) were called active. Not shown: some 18% with an inconclusive outcome. No stated cut-off is given here; in the data, active means normalized growth mostly below about 0.91 (no sharp cut-off); inconclusive means no clear call, values can overlap the other calls; inactive means mostly above about 0.92. Some of the results follow.

Assay: chemical genetic growth profiling, strain panel (AID 1159580);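 further: tested at 20 µM; growth read once vehicle control cultures reached saturation at 30 °C; 1 = growth at the plate median or of vehicle wells; lower values mean less growth of the strain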
Conditions: S. cerevisiae deletion strains, growth OD

Measured: normalized growth

O=c1ccc2c(O)c3ccoc3cc2o1
inactive: locus YAL021C, strain ccr4, active compounds read low 0.992 | locus YAL026C, strain drs2, active compounds read low 0.974 | locus YAL030W, strain snc1, active compounds read low 0.989 | locus YBL061C, strain skt5, active compounds read low 0.982 | locus YBR009C, strain hhf1, active compounds read low 0.977 | locus YBR023C, strain chs3, active compounds read low 0.987 | locus YBR171W, strain sec66, active compounds read low 0.983 | locus YBR231C, strain swc5, active compounds read low 0.989 | locus YBR279W, strain paf1, active compounds read low 0.984 | locus YCL011C, strain gbp2, active compounds read low 0.989 | locus YCL016C, strain dcc1, active compounds read low 0.986 | locus YCL069W, strain vba3, active compounds read low 0.98 | locus YCR088W, strain abp1, active compounds read low 0.967 | locus YDL005C, strain med2, active compounds read low 0.986 | locus YDL040C, strain nat1, active compounds read low 0.99 | locus YDR001C, strain nth1, active compounds read low 0.977 | locus YDR069C, strain doa4, active compounds read low 0.986 | locus YDR137W, strain rgp1, active compounds read low 1.01 | locus YDR159W, strain sac3, active compounds read low 0.997 | locus YDR195W, strain ref2 0.957 | locus YDR297W, strain sur2, active compounds read low 0.987 | locus YDR334W, strain swr1, active compounds read low 0.947 | locus YDR335W, strain msn5, active compounds read low 0.994 | locus YDR392W, strain spt3, active compounds read low 0.98 | locus YEL003W, strain gim4, active compounds read low 0.984 | locus YEL037C, strain rad23, active compounds read low 0.984 | locus YEL061C, strain CIN8 (second series), active compounds read low 0.965 | locus YER015W, strain faa2, active compounds read low 0.993 | locus YER016W, strain bim1, active compounds read low 0.994 | locus YER111C, strain swi4, active compounds read low 0.995 | locus YER155C, strain BEM2 (second series), active compounds read low 0.997 | locus YFR010W, strain ubp6, active compounds read low 0.968 | locus YGL167C, strain pmr1, active compounds read low 0.986 | locus YGL173C, strain kem1, active compounds read low 0.992 | locus YGL227W, strain vid30, active compounds read low 0.981 | locus YGL240W, strain doc1, active compounds read low 0.99 | locus YGL253W, strain hxk2, active compounds read low 0.997 | locus YHR013C, strain ard1, active compounds read low 0.956 | locus YHR027C, strain rpn1, active compounds read low 0.998 | locus YHR030C, strain SLT2, active compounds read low 0.997 | locus YHR079C, strain IRE1, active compounds read low 0.985 | locus YHR142W, strain chs7, active compounds read low 0.975 | locus YJL092W, strain hpr5, active compounds read low 0.983 | locus YJL095W, strain BCK1 (second series), active compounds read low 0.972 | locus YJL095W, strain BCK1, active compounds read low 0.991 | locus YJL115W, strain asf1, active compounds read low 0.965 | locus YJL129C, strain trk1, active compounds read low 0.978 | locus YJL154C, strain vps35, active compounds read low 0.966 | locus YJL164C, strain tpk1, active compounds read low 0.992 | locus YJL166W, strain qcr8, active compounds read low 0.963 | locus YJL187C, strain SWE1, active compounds read low 0.988 | locus YJR066W, strain TOR1, active compounds read low 0.935 | locus YKL160W, strain elf1, active compounds read low 0.993 | locus YKR026C, strain gcn3, active compounds read low 0.986 | locus YKR091W, strain srl3, active compounds read low 0.984 | locus YLL001W, strain dnm1, active compounds read low 0.982 | locus YLL026W, active compounds read low 0.993 | locus YLL041C, strain sdh2, active compounds read low 0.981 | locus YLR027C, strain aat2, active compounds read low 0.976 | locus YLR113W, strain HOG1, active compounds read low 1 | locus YLR221C, strain rsa3, active compounds read low 0.984 | locus YLR258W, strain gsy2, active compounds read low 0.987 | locus YLR262C, strain YPT6 (second series), active compounds read low 1.01 | locus YLR320W, strain mms22, active compounds read low 1.01 | locus YLR342W, strain FKS1, active compounds read low 0.984 | locus YLR357W, strain rsc2, active compounds read low 0.975 | locus YLR370C, strain arc18, active compounds read low 0.984 | locus YLR384C, strain iki3, active compounds read low 0.992 | locus YML120C, strain ndi1, active compounds read low 0.97 | locus YMR058W, strain fet3, active compounds read low 0.98 | locus YMR125W, strain sto1, active compounds read low 0.983 | locus YMR129W, active compounds read low 0.976 | locus YMR205C, strain PFK2, active compounds read low 0.975 | locus YMR231W, strain pep5, active compounds read low 0.981 | locus YNL071W, strain lat1, active compounds read low 0.979 | locus YNL183C, strain NPR1, active compounds read low 0.944 | locus YNL209W, strain ssb2, active compounds read low 0.975 | locus YNL248C, strain rpa49, active compounds read low 0.941 | locus YNL322C, strain KRE1 (second series), active compounds read low 0.984 | locus YNR049C, strain mso1, active compounds read low 0.996 | locus YOR001W, strain rrp6, active compounds read low 0.975 | locus YOR070C, strain gyp1, active compounds read low 0.992 | locus YOR080W, strain dia2, active compounds read low 0.987 | locus YOR083W, strain WHI5, active compounds read low 0.989 | locus YOR106W, strain vam3, active compounds read low 0.977 | locus YOR231W, strain MKK1, active compounds read low 0.996 | locus YOR265W, strain rbl2, active compounds read low 0.973 | locus YOR270C, strain vph1, active compounds read low 0.904 | locus YOR290C, strain snf2, active compounds read low 0.991 | locus YPL051W, strain arl3, active compounds read low 1.01 | locus YPL078C, strain atp4, active compounds read low 0.974 | locus YPL106C, strain sse1, active compounds read low 0.978 | locus YPL240C, strain hsp82, active compounds read low 0.983 | locus YPL256C, strain CLN2, active compounds read low 0.978
